Source: PubChem BioAssay (EPA / NIEHS)
Results filed as inconclusive are left out. Some compounds were tested as several samples or in several runs, with calls that do not always agree. Activity calls are given as the source filed them. How the source made its calls, unless noted: active means hit-call score of the fitted dose curve at least 0.9, where 1 is the maximum; inconclusive means response in the unintended direction; inactive means score below 0.9.

Assays:
[1] = molecular target: Retinoic acid receptor RXR-alpha (Homo sapiens) (UniProt P19793); assay: ATG_RXRa_TRANS: Attagene TRANS-FACTORIAL HepG2 Assay for human Retinoid X Receptor alpha (RXRa) (AID 2283012)
Procedure, shortened: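 Chimeric NR-GAL4 trans-activation in HepG2, 24 h treatment; reporter transcripts quantified by fluorescence on capillary electrophoresis, analysed for upward change from DMSO.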

[2] = molecular target: human Retinoid X Receptor beta (RXRb), RXRB (gene 6257) (UniProt P28702); assay: ATG_RXRb_TRANS: Attagene TRANS-FACTORIAL HepG2 Assay for human Retinoid X Receptor beta (RXRb) (AID 2283013)
Procedure, shortened: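 After a 24 h incubation with test chemical, transfected HepG2 cells carrying NR-Gal4 fusions and GAL4-UAS reporter transcription units yield RNA whose reporter cDNA is FAM-labelled, HpaI-cut and sized by capillary electrophoresis; increases over DMSO are scored.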

[3] = molecular target: human Thyroid Receptor alpha (THRa1), THRA (gene 7067) (UniProt P10827); assay: ATG_THRa1_TRANS: Attagene TRANS-FACTORIAL HepG2 Assay for human Thyroid Receptor alpha (THRa1) (AID 2283014)
Procedure, shortened: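 First, HepG2 cells receive multiple GAL4-UAS reporter units and the chimeric receptor. They are then dosed for 24 h, after which RNA is reverse-transcribed, amplified, labelled, HpaI-cut and sized by capillary electrophoresis; gain relative to DMSO is scored.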

[4] = molecular target: human Vitamin D Receptor (VDR), VDR (gene 7421) (UniProt P11473); assay: ATG_VDR_TRANS: Attagene TRANS-FACTORIAL HepG2 Assay for human Vitamin D Receptor (VDR) (AID 2283022)
Procedure, shortened: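 Fluorescence of labelled reporter cDNA fragments, resolved by capillary electrophoresis, gives mRNA induction after 24 h treatment of HepG2 cells carrying transfected Gal4-fusion reporter units. Activity is fitted in the positive direction with DMSO as baseline.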

[5] = read-out: E-selectin (Homo sapiens) (UniProt P16581); assay: BSK_3C_Eselectin: BioMAP Diversity Plus: 3C Assay for Eselectin Biomarker Activity (AID 2283015; active means hit-call score of the fitted dose curve at least 0.9, where 1 is the maximum; inactive means score below 0.9); details: primary human endothelial cells (HUVEC); actives raise or lower the signal
Procedure, shortened: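 Human vascular endothelium from umbilical vein is exposed to test chemicals for 24 h. E-selectin levels are read by ELISA and compared with DMSO controls.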

[6] = read-out: Interleukin-1 alpha (IL1a), IL1A (gene 3552); assay: BSK_BE3C_IL1a: BioMAP Diversity Plus: BE3C Assay for Interleukin-1 alpha (IL1a) Biomarker Activity (AID 2283016; active means hit-call score of the fitted dose curve at least 0.9, where 1 is the maximum; inactive means score below 0.9); details: primary human bronchial epithelial cells; actives raise or lower the signal
Procedure, shortened: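 Measured in human lung primary bronchial epithelial cells: IL-1a by ELISA at 24 h after dosing, with bidirectional fitting against DMSO.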

[7] = read-out: Monocyte Chemoattractant Protein-1 (MCP1), CCL2 (gene 6347); assay: BSK_3C_MCP1: BioMAP Diversity Plus: 3C Assay for Monocyte Chemoattractant Protein-1 (MCP1) Biomarker Activity (AID 2283017; active means hit-call score of the fitted dose curve at least 0.9, where 1 is the maximum; inactive means score below 0.9); details: primary human endothelial cells (HUVEC); actives raise or lower the signal
Procedure, shortened: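 Endothelial cells from human umbilical vein are dosed with chemical, cultured 24 h, then assayed for MCP-1 by ELISA; both increases and decreases are modelled against DMSO controls.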

[8] = read-out: Monocyte Chemoattractant Protein-1 (MCP1), CCL2 (gene 6347); assay: BSK_4H_MCP1: BioMAP Diversity Plus: 4H Assay for Monocyte Chemoattractant Protein-1 (MCP1) Biomarker Activity (AID 2283018; active means hit-call score of the fitted dose curve at least 0.9, where 1 is the maximum; inactive means score below 0.9); details: primary human endothelial cells (HUVEC); actives raise or lower the signal
Procedure, shortened: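 Primary human umbilical vein endothelium is exposed to chemical for 24 h before MCP-1 is assayed by ELISA. Concentration-response fitted bidirectionally relative to DMSO.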

[9] = read-out: Human Leukocyte Antigen - DR isotype (HLADR), HLA-DRA (gene 3122); assay: BSK_3C_HLADR: BioMAP Diversity Plus: 3C Assay for Human Leukocyte Antigen - DR isotype (HLADR) Biomarker Activity (AID 2283019; active means hit-call score of the fitted dose curve at least 0.9, where 1 is the maximum; inactive means score below 0.9); details: primary human endothelial cells (HUVEC); actives raise or lower the signal
Procedure, shortened: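 Endothelial cells from human umbilical vein are treated with test chemical; after 24 h, HLA-DR levels are measured by ELISA. Data are fitted in both directions using DMSO as the baseline.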

[10] = read-out: Interleukin-8 (IL8), CXCL8 (gene 3576); assay: BSK_3C_IL8: BioMAP Diversity Plus: 3C Assay for Interleukin-8 (IL8) Biomarker Activity (AID 2283020; active means hit-call score of the fitted dose curve at least 0.9, where 1 is the maximum; inactive means score below 0.9); details: primary human endothelial cells (HUVEC); actives raise or lower the signal
Procedure, shortened: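 Using DMSO-treated wells as the baseline, bidirectional curve fitting was applied to ELISA-measured IL-8 from human umbilical vein endothelial cultures sampled 24 h after compound addition.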

[11] = read-out: Monokine induced gamma interferon (MIG), CXCL9 (gene 4283); assay: BSK_3C_MIG: BioMAP Diversity Plus: 3C Assay for Monokine induced gamma interferon (MIG) Biomarker Activity (AID 2283021; active means hit-call score of the fitted dose curve at least 0.9, where 1 is the maximum; inactive means score below 0.9;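 on AC50: MIG protein level measured by immunoassay in the treated endothelial cultures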); details: primary human endothelial cells (HUVEC); actives raise or lower the signal
Procedure, shortened: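 ELISA-measured MIG in dosed HUVEC 3C cultures at 24 h, analysed by bidirectional fitting with DMSO defining baseline activity.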

[12] = BSK_3C_SRB: Viability Assessment in the BioMAP Diversity Plus: 3C Assay (AID 2283023; active means hit-call score of the fitted dose curve at least 0.9, where 1 is the maximum; inactive means score below 0.9;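 further: cells read 24 h after compound dosing; fitted both ways against DMSO so a hit may be signal rise or drop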); details: primary human endothelial cells (HUVEC)
Procedure, shortened: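 Cells were dosed with chemical, cultured 24 h, fixed with 10% TCA, stained with 0.1% SRB and read at 560 nm. Human umbilical vein endothelium was used; DMSO served as negative control and baseline.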

[13] = read-out: Matrix Metallopeptidase 1 (MMP1), MMP1 (gene 4312); assay: BSK_BE3C_MMP1: BioMAP Diversity Plus: BE3C Assay for Matrix Metallopeptidase 1 (MMP1) Biomarker Activity (AID 2283024; active means hit-call score of the fitted dose curve at least 0.9, where 1 is the maximum; inactive means score below 0.9); details: primary human bronchial epithelial cells; actives raise or lower the signal
Procedure, shortened: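 In this multiplexed primary-cell system, human bronchial epithelium received chemicals for 24 h before an ELISA for MMP1. Values reflect bidirectional fits normalised to the DMSO baseline.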

[14] = BSK_3C_Vis: BioMAP Diversity Plus: 3C Assay for Morphology Visualization (AID 2283025; active means hit-call score of the fitted dose curve at least 0.9, where 1 is the maximum; inactive means score below 0.9;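 further: fitted both ways so gain or loss versus DMSO counts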;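 on AC50: light microscopy image of cell morphology used as background control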); details: primary human endothelial cells (HUVEC)
Procedure, shortened: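 Light-microscopy morphology readout, 24 h exposure, human primary umbilical vein endothelium; analysed relative to DMSO with bidirectional fitting.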

[15] = read-out: Pselectin, SELP (gene 6403); assay: BSK_4H_Pselectin: BioMAP Diversity Plus: 4H Assay for Pselectin Biomarker Activity (AID 2283026; active means hit-call score of the fitted dose curve at least 0.9, where 1 is the maximum; inactive means score below 0.9); details: primary human endothelial cells (HUVEC); actives raise or lower the signal
Procedure, shortened: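 Bidirectional fits against DMSO gave the endpoint. Cells: primary human umbilical vein endothelium, chemical-treated for 24 h before ELISA detection of P-selectin.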

[16] = BSK_4H_SRB: Viability Assessment in the BioMAP Diversity Plus: 4H Assay (AID 2283027; active means hit-call score of the fitted dose curve at least 0.9, where 1 is the maximum; inactive means score below 0.9;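 further: cells exposed to compound for 24 h before staining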;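 on AC50: curves fitted both ways versus DMSO so AC50 may be loss or gain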); details: primary human endothelial cells (HUVEC)
Procedure, shortened: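 HUVEC, 24 h post-dose; 10% TCA fix, 0.1% SRB stain, A560 nm. Total protein = overt cytotoxicity, parallel to biomarker read. Bidirectional fit vs DMSO baseline.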

[17] = BSK_BE3C_SRB: Viability Assessment in the BioMAP Diversity Plus: BE3C Assay (AID 2283028; active means hit-call score of the fitted dose curve at least 0.9, where 1 is the maximum; inactive means score below 0.9;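 on AC50: fitted both ways so AC50 may mark signal gain or loss versus DMSO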); details: primary human bronchial epithelial cells
Procedure, shortened: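 Overt cytotoxicity was assessed as total protein in confluent human primary bronchial epithelial cultures 24 h after chemical addition, using 0.1% sulforhodamine B staining read at 560 nm.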

[18] = read-out: Thrombomodulin, THBD (gene 7056); assay: BSK_3C_Thrombomodulin: BioMAP Diversity Plus: 3C Assay for Thrombomodulin Biomarker Activity (AID 2283029; active means hit-call score of the fitted dose curve at least 0.9, where 1 is the maximum; inactive means score below 0.9); details: primary human endothelial cells (HUVEC); actives raise or lower the signal
Procedure, shortened: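 In a multiplexed primary-cell system, human umbilical vein endothelium received chemical and was assayed 24 h later for thrombomodulin by ELISA. Parallel cultures were SRB-stained (0.1% SRB after 10% TCA fixation, read at 560 nm) to flag cytotoxicity.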

[19] = read-out: Urokinase-type plasminogen activator receptor (uPAR), PLAUR (gene 5329); assay: BSK_4H_uPAR: BioMAP Diversity Plus: 4H Assay for Urokinase-type plasminogen activator receptor (uPAR) Biomarker Activity (AID 2283030; active means hit-call score of the fitted dose curve at least 0.9, where 1 is the maximum; inactive means score below 0.9); details: primary human endothelial cells (HUVEC); actives raise or lower the signal
Procedure, shortened: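 Chemicals are dosed onto human vascular endothelial primary cells (umbilical vein). After 24 h, uPAR is read by ELISA. Gain or loss of signal is fitted relative to DMSO.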

[20] = read-out: Vascular endothelial growth factor receptor 2 (Homo sapiens) (UniProt P35968); assay: BSK_4H_VEGFRII: BioMAP Diversity Plus: 4H Assay for Vascular endothelial growth factor receptor 2 (VEGFR2) Biomarker Activity (AID 2283031; active means hit-call score of the fitted dose curve at least 0.9, where 1 is the maximum; inactive means score below 0.9); details: primary human endothelial cells (HUVEC); actives raise or lower the signal
Procedure, shortened: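 VEGFRII levels on human vascular endothelial primary cells were determined by ELISA at 24 hours post-dosing, with gain- or loss-of-signal fitted against DMSO controls.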

Measured: AC50

human Thyroid Receptor alpha (THRa1), THRA (gene 7067), sequence (P10827 whole entry, looked up, the tested form may be a part): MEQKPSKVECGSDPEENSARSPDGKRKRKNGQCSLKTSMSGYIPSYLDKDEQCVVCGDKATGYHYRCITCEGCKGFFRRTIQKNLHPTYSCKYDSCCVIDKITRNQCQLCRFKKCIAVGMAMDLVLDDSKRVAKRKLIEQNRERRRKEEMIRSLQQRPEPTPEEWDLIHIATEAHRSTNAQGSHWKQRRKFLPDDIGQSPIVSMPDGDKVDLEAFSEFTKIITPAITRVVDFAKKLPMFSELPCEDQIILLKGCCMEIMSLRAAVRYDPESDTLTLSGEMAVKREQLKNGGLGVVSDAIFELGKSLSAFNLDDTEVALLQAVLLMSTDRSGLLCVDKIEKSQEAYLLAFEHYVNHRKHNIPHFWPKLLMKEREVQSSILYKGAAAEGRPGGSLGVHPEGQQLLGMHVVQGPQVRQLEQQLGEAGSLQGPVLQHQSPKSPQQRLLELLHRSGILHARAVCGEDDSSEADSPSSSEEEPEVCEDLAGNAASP
human Vitamin D Receptor (VDR), VDR (gene 7421), sequence (P11473 whole entry, looked up, the tested form may be a part): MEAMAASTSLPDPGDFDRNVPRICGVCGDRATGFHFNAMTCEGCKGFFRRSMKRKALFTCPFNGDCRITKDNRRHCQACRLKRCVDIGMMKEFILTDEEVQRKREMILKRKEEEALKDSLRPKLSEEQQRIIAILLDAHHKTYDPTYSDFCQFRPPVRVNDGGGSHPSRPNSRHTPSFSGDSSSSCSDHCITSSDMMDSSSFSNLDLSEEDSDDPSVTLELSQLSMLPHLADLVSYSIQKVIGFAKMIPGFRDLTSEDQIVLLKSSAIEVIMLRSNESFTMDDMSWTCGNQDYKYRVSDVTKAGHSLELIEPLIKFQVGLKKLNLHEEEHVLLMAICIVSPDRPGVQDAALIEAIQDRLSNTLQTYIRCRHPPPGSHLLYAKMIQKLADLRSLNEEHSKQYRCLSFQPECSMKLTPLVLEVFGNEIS
human Retinoid X Receptor beta (RXRb), RXRB (gene 6257), sequence (P28702 whole entry, looked up, the tested form may be a part): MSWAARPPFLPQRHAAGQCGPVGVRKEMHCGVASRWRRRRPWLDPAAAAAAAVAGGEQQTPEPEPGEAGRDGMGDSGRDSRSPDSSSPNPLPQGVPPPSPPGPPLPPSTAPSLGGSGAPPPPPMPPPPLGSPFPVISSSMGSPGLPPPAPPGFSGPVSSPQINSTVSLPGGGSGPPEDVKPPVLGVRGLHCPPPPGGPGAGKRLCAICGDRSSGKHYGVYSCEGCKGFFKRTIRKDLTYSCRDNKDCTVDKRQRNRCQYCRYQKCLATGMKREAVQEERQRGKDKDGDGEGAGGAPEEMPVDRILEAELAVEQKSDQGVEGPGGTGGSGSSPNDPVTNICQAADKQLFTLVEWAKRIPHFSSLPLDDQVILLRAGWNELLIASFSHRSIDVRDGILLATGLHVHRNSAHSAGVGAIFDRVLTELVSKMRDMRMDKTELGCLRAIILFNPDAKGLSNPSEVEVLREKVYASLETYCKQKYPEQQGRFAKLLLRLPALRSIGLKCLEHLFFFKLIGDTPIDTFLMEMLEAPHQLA
E-selectin (Homo sapiens), sequence (P16581 whole entry, looked up): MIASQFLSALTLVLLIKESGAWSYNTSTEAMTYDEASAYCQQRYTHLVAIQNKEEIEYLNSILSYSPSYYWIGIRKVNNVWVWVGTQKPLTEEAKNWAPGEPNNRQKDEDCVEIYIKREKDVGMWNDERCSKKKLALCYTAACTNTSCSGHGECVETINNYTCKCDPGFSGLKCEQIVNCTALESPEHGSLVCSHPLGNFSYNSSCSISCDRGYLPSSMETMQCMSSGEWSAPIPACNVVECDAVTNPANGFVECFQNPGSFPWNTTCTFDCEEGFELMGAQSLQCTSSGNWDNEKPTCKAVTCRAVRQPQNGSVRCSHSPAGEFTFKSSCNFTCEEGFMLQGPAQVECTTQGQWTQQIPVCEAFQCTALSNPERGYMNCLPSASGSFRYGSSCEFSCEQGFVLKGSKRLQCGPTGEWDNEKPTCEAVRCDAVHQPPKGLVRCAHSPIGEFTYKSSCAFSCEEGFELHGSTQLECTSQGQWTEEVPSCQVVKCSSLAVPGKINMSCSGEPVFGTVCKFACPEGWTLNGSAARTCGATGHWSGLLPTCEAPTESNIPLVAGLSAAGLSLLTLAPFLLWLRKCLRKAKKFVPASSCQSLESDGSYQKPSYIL
Retinoic acid receptor RXR-alpha (Homo sapiens), sequence (P19793 whole entry, looked up, the tested form may be a part): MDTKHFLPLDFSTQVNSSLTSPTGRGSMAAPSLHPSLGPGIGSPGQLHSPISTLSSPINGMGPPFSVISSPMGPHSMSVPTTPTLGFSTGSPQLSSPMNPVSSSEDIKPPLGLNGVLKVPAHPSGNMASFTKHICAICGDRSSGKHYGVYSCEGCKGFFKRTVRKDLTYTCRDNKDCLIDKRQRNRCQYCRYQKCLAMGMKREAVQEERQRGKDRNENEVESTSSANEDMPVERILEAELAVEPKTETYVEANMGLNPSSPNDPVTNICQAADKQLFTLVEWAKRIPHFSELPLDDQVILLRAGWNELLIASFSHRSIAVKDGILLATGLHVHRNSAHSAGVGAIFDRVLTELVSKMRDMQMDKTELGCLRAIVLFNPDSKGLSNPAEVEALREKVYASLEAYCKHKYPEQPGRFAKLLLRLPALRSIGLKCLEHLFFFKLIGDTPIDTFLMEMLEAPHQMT

O=S(=O)(F)C(F)(F)C(F)(F)C(F)(F)C(F)(F)F
inactive: [1]

Brc1ccc(Oc2c(Br)cc(Br)cc2Br)c(Br)c1
inactive: [1] | [2]

CCOc1cc(C=O)ccc1O
inactive: [1] | [2] | [3]

CN(CCCC(O)c1cccnc1)N=O (centres undefined)
inactive: [1] | [2]

COc1nn(C(=O)NS(=O)(=O)c2ccccc2OC(F)(F)F)c(=O)n1C
inactive: [1]

CCCCCCCCBr
inactive: [1] | [2]

Nc1ccc(-c2ccccc2)cc1
inactive: [1] | [2] | [3]

CS(=O)(=O)c1ccc(C(=O)C2C(=O)CCCC2=O)c(Cl)c1COCC(F)(F)F
inactive: [1]

CCN(N=O)C(N)=O
inactive: [1]

N#CS
inactive: [1] | [2]

ClCCCCl
inactive: [1]

CC(C)CP(=S)(S)CC(C)C
inactive: [1] | [2]

Cc1cc(C(F)(C(F)(F)F)C(F)(F)F)ccc1NC(=O)c1cccc(I)c1C(=O)NC(C)(C)CS(C)(=O)=O
inactive: [1]

Fc1cccc(Cl)c1CCl
inactive: [1] | [2] | [3]

c1cc[c]([Sb]([c]2ccccc2)[c]2ccccc2)cc1
inactive: [1] | [3]
active: [2] 4360 nM

CCCCCCCCCCCCOS(=O)(=O)O
inactive: [1]
active: [2] 33400 nM

O=C(O)CC(O)(CC(=O)O)C(=O)O
inactive: [1] | [2] | [4]
active: [1] 5060 nM | [2] 1110 nM

O=NN1CCCCCCC1
inactive: [1] | [2]

C=CCc1ccccc1O
inactive: [1] | [2]

CC(C)C(C)(N)C#N (centres undefined)
inactive: [1] | [2] | [3]

CC(=O)CN(CC(C)=O)N=O
inactive: [1] | [2] | [3]

O=[N+]([O-])c1ccccc1O
inactive: [1] | [2]

Cl[C@H]1OCCO[C@@H]1Cl
inactive: [1] | [2] | [3]

Clc1ccc(C(Cl)(Cl)Cl)cn1
inactive: [1] | [2] | [3]

Cc1cccc(C)c1NC(=O)CN1CCCC1=O
inactive: [1]

C=C(C)C(=O)OCC(CC)CCCC (centres undefined)
inactive: [1] | [2] | [3]

C=CC(F)(C(F)(F)F)C(F)(F)C(F)(F)F (centres undefined)
inactive: [1] | [2]

O=C1c2ccccc2C(=O)C1C(=O)C(c1ccccc1)c1ccc(Cl)cc1 (centres undefined)
inactive: [1] | [2]
active: [3] 7690 nM

CCOC(=O)OC1=C(c2cc(C)ccc2C)C(=O)NC12CCC(OC)CC2 (centres undefined)
inactive: [1] | [2]

O=[N+]([O-])c1c2ccccc2cc2ccccc12
inactive: [1]
active: [2] 5120 nM

CCC[N+](CCC)(CCC)CCC
inactive: [1] | [2]

O=c1[nH]c(=O)n(Cl)c(=O)n1Cl
inactive: [1] | [2] | [3]

C[CH2][Hg][S]c1ccccc1C(=O)O
inactive: [1] | [3]
active: [2] 1720 nM

CC(=O)C(F)(F)C(F)(F)F
inactive: [1] | [2] | [3]

CCCCCCCCCCBr
active: [2] 100000 nM
inactive: [1]

[F][Sn]([c]1ccccc1)([c]1ccccc1)[c]1ccccc1
active: [1] 4.04 nM | [2] 1.28 nM

Cc1cccc(N=Nc2ccc(N(C)C)cc2)c1
inactive: [1] | [2]

Brc1c(Br)c(Br)c(Oc2c(Br)c(Br)c(Br)c(Br)c2Br)c(Br)c1Br
inactive: [1] | [2] | [3]

N#Cc1ccncc1
inactive: [1] | [2] | [3] | [4]

O=[N+]([O-])c1cccc2ccccc12
active: [2] 100000 nM
not listed: [4]
inactive: all other assays above

C1CCC(C2CCCCC2)CC1
active: [2] 66100 nM
inactive: [1] | [3] | [4]

CCCCN(CCCCO)N=O
inactive: [1] | [2] | [3]

[Cl][Sn]([c]1ccccc1)([c]1ccccc1)[c]1ccccc1
active: [1] 233 nM | [2] 0.965 nM | [5] 154 nM | [6] 126 nM | [7] 292 nM | [8] 66 nM | [9] 81.7 nM | [10] 298 nM | [11] 436 nM | [12] 188 nM | [13] 360 nM | [14] 176 nM | [15] 64.1 nM | [16] 192 nM | [17] 146 nM | [18] 5000 nM | [19] 205 nM
inactive: [3] | [4] | [20]

Cc1cc(-c2cc(C)c(N)c(C)c2)cc(C)c1N
active: [2] 25400 nM
inactive: [1] | [3] | [4]

CC(C)(C)c1cc([N+](=O)[O-])cc(C(C)(C)C)c1O
active: [1] 26700 nM | [2] 2540 nM | [5] 549 nM | [9] 16 nM | [12] 815 nM | [16] 71.9 nM | [18] 47.3 nM
inactive: all other assays above

CCC(C)(C#N)N=NC(C)(C#N)CC (centres undefined)
not listed: [4]
inactive: all other assays above
